About 810 (0.43%) of roughly 190,000 compounds were called active. This is one part of a sample in which actives are shown more often than they occur. Unmarked numbers belong to inactive results. Cut-off read from the data, not from the text of the source: active = inhibition above about 50%; inactive = the rest.

The assay deals with Mannose-6-phosphate isomerase (Homo sapiens) (UniProt P34949). Kind of assay: inhibitors of human PMI, primary screen, biochemical, fluorescence intensity, coupled assay (AID 1209).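 Note: plate controls were DMSO vehicle for no effect and wells lacking substrate for full effect.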 To be noted: purified PMI enzyme, at 20 µM, hits give high values.
Mannose-6-phosphate isomerase (Homo sapiens), sequence (P34949 whole entry, looked up): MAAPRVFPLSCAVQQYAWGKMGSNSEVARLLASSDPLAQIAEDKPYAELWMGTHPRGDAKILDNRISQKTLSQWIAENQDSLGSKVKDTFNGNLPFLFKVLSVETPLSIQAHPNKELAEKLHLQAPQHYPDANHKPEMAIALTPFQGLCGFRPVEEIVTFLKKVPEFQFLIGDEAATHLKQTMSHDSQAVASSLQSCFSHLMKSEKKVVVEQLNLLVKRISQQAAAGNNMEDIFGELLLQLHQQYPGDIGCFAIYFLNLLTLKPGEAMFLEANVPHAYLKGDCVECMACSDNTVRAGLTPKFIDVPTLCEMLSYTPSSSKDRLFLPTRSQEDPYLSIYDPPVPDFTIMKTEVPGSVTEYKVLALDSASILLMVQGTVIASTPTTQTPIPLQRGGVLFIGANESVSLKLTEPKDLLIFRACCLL
As usually defined, the inhibition is the change of the read-out against control, counted positive when it falls. Turning to `O=C(CCNc1ccc(F)cc1)c1cccc([N+](=O)[O-])c1`, the inhibition is 47.5%.

In the case of `CCOC(=O)c1c(C2COc3ccccc3O2)csc1NC(=O)c1ccccc1` (configuration not stated), the inhibition is 15.6%. In the case of `O=C(CCCN1C(=O)/C(=C/c2ccccc2)SC1=S)Nc1ccc(O)cc1`, the inhibition was 73% (active). `CCCCn1cnc(C(=O)OCC)c1N`: the inhibition is -3.8%. With `O=C(Cc1ccc(Nc2nc(=S)[nH]c3ccccc23)cc1)NC1CCCCC1`, the inhibition was -5.3%. For the molecule `O=C(/C=C/c1ccc(Cl)cc1)NC(=S)Nc1ccc(CN2CCOCC2)cc1`, the inhibition was 20.8%. The figure for `Cc1c(N=C2C(=O)Nc3ccccc32)c(=O)n(-c2ccccc2)n1C` is 0.4%. With `CNCCCNC(=O)c1ccc(/C=N/O)nc1`, the inhibition is -9.8%. The same measure for `Cc1ccc(S(=O)(=O)CCC(=O)Nc2ccc(F)cc2)cc1`: 6.5%; for `COC(=O)CCC(=O)COc1ccc(OC)cc1C#N`: 1.1%. The figure for `COc1ccccc1NC(C)C(=O)Nc1ccc(C(C)=O)cc1` (configuration not stated) is 19.5%; for `CCCN1CCC(NC(=O)CCc2nnc(Cc3cc(OC)ccc3OC)o2)CC1` it is 7.2%. The same measure for `O=C1C[C@@H](c2ccc(O)cc2)Oc2cc(O)cc(O)c21`: 10.6%; for `Cc1ccc(C(=O)c2coc3c2C(=O)C(=O)c2ccccc2-3)cc1`: 72.9% (active). Regarding `O=C(Cc1ccccc1)NCc1ccccn1`, the inhibition was -4.7%. The figure for `Nn1c(COc2ccc(Cl)cc2)n[nH]c1=S` is 12%; for `O=C1CCNc2ccc(-c3ccccc3)cc21` it is 3.1%. The figure for `CCOC(=O)C1CCN(S(=O)(=O)Cc2ccccc2)CC1` is -11.2%; for `CCN(CC)C(=O)c1ccc(/C=C/c2c[nH]c3ccccc23)[n+](C)c1` it is 8.9%; for `COc1ccc(F)cc1C(=O)C1CCCN(C(=O)C2=C(C)OCCO2)C1` (configuration not stated) it is 5.1%. The same measure for `Cc1c(N=C2C=C(Br)C(=O)C(Br)=C2)c(=O)n(-c2ccccc2)n1C`: 64.3% (active); for `O=C(O)/C=C/C(=O)Nc1ccc(SC(F)(F)F)cc1`: -22.4%; for `Cc1cccc(C)c1NC(=O)C1(N(Cc2ccco2)C(=O)Cn2nnnc2N)CCCCC1`: 4.1%. On to `CCOC(=O)c1sc(NC(=O)C2CCCO2)c(C(=O)OCC)c1C` (configuration not stated), for which the inhibition was 11.4%.

For the molecule `COc1ccc(F)cc1C(=O)C1CCCN(Cc2ccc(Oc3ncccn3)cc2)C1` (configuration not stated), the inhibition was -3.3%. Consider `CCc1c(C(C)S(=O)(=O)c2ccccc2)[nH]c(=O)n1CC` (configuration not stated), for which the inhibition was -38%.

`NC(=O)c1sc2nc3c(cc2c1N)CCC3`: the inhibition is -8%. On to `O=C(CSc1nc2cc([N+](=O)[O-])ccc2n1-c1ccccc1)NCc1ccc2c(c1)OCO2`, for which the inhibition is 23.9%.

Take `COc1ccc([C@H](C)NC[C@H](O)c2ccc(O)c(NC=O)c2)cc1`: the inhibition was 0.1%. On to `CC(C)Sc1nc2ncnc(N)c2[nH]1`, for which the inhibition was -8.9%. The same measure for `CCOC(=O)N1CCN(c2cc(NCCO)c([N+](=O)[O-])c3nonc23)CC1`: 56.2% (active); for `Cc1n[nH]c(=S)n1/N=C/c1ccc(OCc2ccc(Cl)cc2)cc1`: -6.8%. The same measure for `COc1ccc(-c2nc(N)n[nH]2)cc1OC`: 2.2%; for `C=C(C)CN(CC)c1nc(N)c2c(N)nc3c(c2c1C#N)CC(=O)N3C12CC3CC(CC(C3)C1)C2`: 2.4%; for `Cc1oc2c(c1C(=O)N1CCC(C)CC1)C(=O)c1ccccc1C2=O`: 1.3%.

Consider `Cc1noc(C)c1C(=O)OCC(=O)NC(=O)NC12CC3CC(CC(C3)C1)C2`, for which the inhibition is -2.2%. `CN=c1scc(-c2ccco2)n1/N=C/c1ccc(O)c(O)c1`: the inhibition is 53% (active). The same measure for `CCOC(=O)c1nnc(-c2ccc(C)cc2)nc1Oc1ccccc1Cl`: 13.7%; for `COc1cc(/C=C2\CC/C(=C\c3cc(OC)c(OC)c(OC)c3)C2=O)cc(OC)c1OC`: 4.2%.

Turning to `COc1c(/C=N/Nc2ccc([N+](=O)[O-])cc2[N+](=O)[O-])c(C)nn1-c1ccccc1`, the inhibition is 8.9%. For `CN(C)/C=C1\C(=O)N(c2ccc([N+](=O)[O-])cc2)N=C1c1ccccc1`, the inhibition is 24.5%. As to `COc1ccccc1CNc1ccc(N2CCCCC2)cc1`, the inhibition was 67.3% (active). In the case of `CCOC(=O)c1c2ccc(OCC(=O)N/N=C/c3ccccc3C(F)(F)F)cc2n2ccccc12`, the inhibition was 59.8% (active). The figure for `CCCSc1cc(NCCOC(=O)CCC)c([N+](=O)[O-])c2nonc12` is 41.9%. On to `CC(=O)c1ccc(Nc2cc(C)nc3ccc(C)cc23)cc1`, for which the inhibition was 11.3%. The same measure for `O=C(Nn1cnc2ccccc2c1=O)c1cccc(Cl)c1`: 3%; for `C=CCOC(=O)C1=C(C)NC(SCC(=O)NC(=O)OCC)=C(C#N)C1c1cccnc1` (configuration not stated): -29.7%.

Regarding `Cc1cc(C)nc(NC(=O)c2csnn2)c1`, the inhibition was -0.9%.

For `CCOC(=O)c1sc(=S)n(-c2cc(OC)ccc2OC)c1N`, the inhibition is 65.3% (active).

Regarding `CCN(CC)S(=O)(=O)c1cccc(C(=O)N/N=C/c2ccc(O)c(O)c2O)c1`, the inhibition is 77.7% (active). For `Cc1cc(C)cc(N(C(=O)CNS(=O)(=O)c2ccccc2)C(C(=O)NCc2ccccc2)c2ccc(C)o2)c1` (configuration not stated), the inhibition was 18.8%. For the molecule `CCNc1nc(NCC)nc(N/N=C/c2ccc(N(C)C)cc2)n1`, the inhibition was -12.9%. The figure for `O=C(N/N=C/c1ccc(-c2ccccc2[N+](=O)[O-])o1)c1cncc(Br)c1` is 33.3%. The figure for `Nc1cc2nn(-c3ccccc3)nc2cc1Cl` is 69.4% (active). The figure for `COC(=O)c1ccc2c(=O)n(-c3ccccc3)c(=S)[nH]c2c1` is 0.9%; for `C[N+]1=C(/C=C/Nc2ccccc2Cl)C(C)(C)c2ccccc21` it is 78.4% (active); for `COc1cc(-c2nnc(-c3cc(OC)c(OC)c(OC)c3)o2)cc(OC)c1OC` it is 7.6%.

`Cc1ccc(CN(c2ccc(C(=O)NCc3cccnc3)cc2)S(C)(=O)=O)cc1`: the inhibition is -2.9%. As to `COc1ccc2c(C)c(Cl)c(=O)oc2c1`, the inhibition is 3.5%. Consider `COc1ccc(O)c(/C=N/NC(=S)Nc2cccc(S(=O)(=O)N(C)C)c2)c1`, for which the inhibition is -10.9%. The figure for `COC(=O)Cc1c(C)nc2nc(-c3ccco3)[nH]n2c1=O` is -34.2%; for `CCN(CC)c1ccc(/C=N/NC(=O)Cc2cccs2)cc1` it is 15.6%. As for `NS(=O)(=O)c1ccc(N/N=C/c2ccccc2Br)cc1`, the inhibition was 2%.

`COc1ccc(Nc2nc(C)cc(=O)[nH]2)cc1`: the inhibition was 5.6%.

With `Cc1ccc(C)c(NC(=O)CSc2nnc(C)c(=O)n2N)c1`, the inhibition is -3%. Take `O=C1c2ccccc2C(=O)N1CN(C(=O)COc1ccccc1)c1ccccc1`: the inhibition was 3.5%. The figure for `CCc1cccc(CC)c1NC(=O)c1cc(CN2C(=O)c3ccccc3C2=O)ccc1OC` is 3%; for `CCOC(=O)c1nnc(-c2ccccc2)nc1Oc1ccc(Cl)cc1` it is 2.2%; for `CCn1c(Cc2ccccc2)nnc1SCC(=O)Nc1cc(C)on1` it is -6.5%. The figure for `Oc1oc(C=Nc2ccc(F)cc2F)c2ccccc12` is -80.8%; for `CC1=CC(=Nc2c(C)n(C)n(-c3ccccc3)c2=O)C=C(C)C1=O` it is 83.8% (active); for `Cc1ccc(S(=O)(=O)CCNC(=O)Cc2ccc(Cl)cc2)cc1` it is 3.4%. With `O=C(CSc1ncnc2c1oc1ccccc12)OCc1ccccc1`, the inhibition is 22.9%. The figure for `CC(=O)c1c(OC(=O)c2ccco2)c2ccccc2n1C` is 4%. The figure for `O=C(COc1ccc(Cl)cc1)NCc1nnc(SCC(=O)N2CCCCCC2)o1` is 3.1%; for `CCOc1ccccc1NC(=O)C1CCN(S(=O)(=O)c2c(C)nn(C)c2C)CC1` it is 112% (active). The figure for `CN=C(c1ccc(C)cc1)n1c(=S)nc(-c2ccc(C)cc2)n(C)c1=S` is 37.7%; for `O=C(O)c1ccc(S(=O)(=O)N2CCCCCC2)cc1` it is 2.4%; for `COc1ccccc1N1CCN(C(=O)c2ccc(CSc3ccccc3)cc2)CC1` it is -1.4%.

Consider `COc1ccc(OC)c(-c2c3cc(O)c(=O)cc-3oc3cc(O)c(O)cc23)c1`, for which the inhibition is 61.1% (active). As to `CCn1c(N)c(C(N)=O)sc1=S`, the inhibition is 18.4%.

As to `CN(C(=S)Nc1ccc(Oc2ccccc2)cc1)c1ccc(O)cc1`, the inhibition was 64% (active). The figure for `Cc1cccc(C)c1NC(=O)CSc1nnc([C@H](C)NC(=O)OC(C)(C)C)o1` is -1.6%; for `COc1cccc(-c2nc(CS(=O)(=O)CC(=O)Nc3cccc(C)c3C)c(C)o2)c1` it is 7.1%; for `Cc1cc(=O)n(-c2ccc(C(=O)O)cc2)[nH]1` it is -22.8%.

Take `COc1cc(C(=O)ON=C2C(C)=CC(=O)C=C2C)cc(OC)c1OC`: the inhibition is 59.4% (active). Take `CCn1c(C)nc2cc(C(=O)OC(C(F)(F)C(F)F)C(F)(F)C(F)F)ccc21`: the inhibition was 18.2%. Take `COC(=O)c1ccc(NC(=O)CSc2nnc(C)n2-c2ccccc2)cc1`: the inhibition was 9.9%.

For `CC(NC(=O)c1ccc2c(c1)OCCO2)C(=O)O` (configuration not stated), the inhibition is -5.6%. The same measure for `COc1ccc(OCCCNCCc2ccccc2)cc1`: -2.5%; for `Cc1nc2[nH]c(=S)n(C)c(=O)c2nc1C`: -17.3%; for `O=c1[nH]c(-c2cccnc2)nc2ccccc12`: 7.1%.

For `O=C(Nc1cccc(C(=O)N2CCOCC2)c1)NC1CCCCC1`, the inhibition was 8.1%.

As for `Cn1cnc2ccc([N+](=O)[O-])cc2c1=O`, the inhibition was -6%. On to `O=S1(=O)N=C(Nc2nncs2)c2ccccc21`, for which the inhibition is 23.3%.

For `CCCc1cc(=O)[nH]c(SCc2ccccc2)n1`, the inhibition is 13.6%. The same measure for `O=C(c1ccccc1)c1c(O)nc(-c2ccccc2)n(-c2ccccc2)c1=O`: 108% (active). The figure for `CC(=O)Nc1ccc(Nc2cc(N3CCOCC3)c3nonc3c2[N+](=O)[O-])cc1` is -2.7%; for `CCN(CC)S(=O)(=O)c1ccc(N2CCOCC2)c(NC(=O)c2cc(-c3ccccn3)nc3ccccc23)c1` it is 15.6%; for `COC(=O)[C@@H](N)Cc1ccc(O)cc1` it is 2.6%. Turning to `COc1ccc(OC)c(NC2c3ccccc3C(=O)N2c2cccnc2)c1` (configuration not stated), the inhibition was -11.1%. The same measure for `FC(F)(F)c1cc(-c2ccc(Cl)cc2)nc2ncnn12`: -7.2%.

The values are drawn from PubChem BioAssay AID1209 (Sanford-Burnham Center for Chemical Genomics, 2008).
